In PubChem BioAssay AID1159580 (chemical genetic matrix, 2015):
In all, about 5,500 compounds went through this assay and about 2,000 (36%) were called active. Another 18% or so got no clear call; they are omitted. Cut-off read from the data, not from the text of the source: active = normalized growth mostly below about 0.91 (no sharp cut-off); inconclusive = no clear call, values can overlap the other calls; inactive = mostly above about 0.92. The list shows a part of the results.

Assay: chemical genetic growth profiling, strain panel (AID 1159580);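 note: tested at 20 µM; growth read once vehicle control cultures reached saturation at 30 °C; 1 = growth at the plate median or of vehicle wells; lower values mean less growth of the strain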
Settings: growth OD

Measured: normalized growth

COc1ccc(CC(=O)c2ccc(O)cc2O)cc1
active: S. cerevisiae deletion strains, locus YKR001C, strain vps1, hits give low values 0.766 | S. cerevisiae deletion strains, locus YLR262C, strain YPT6 (second series), hits give low values 0.768 | S. cerevisiae deletion strains, locus YLR371W, strain rom2, hits give low values 0.86 | S. cerevisiae deletion strains, locus YLR418C, strain cdc73, hits give low values 0.744 | S. cerevisiae deletion strains, locus YNL071W, strain lat1, hits give low values 0.851 | S. cerevisiae deletion strains, locus YNL307C, strain MCK1, hits give low values 0.699 | S. cerevisiae deletion strains, locus YOL147C, strain pex11, hits give low values 0.908 | S. cerevisiae deletion strains, locus YOR184W, strain ser1, hits give low values 0.831 | S. cerevisiae deletion strains, locus YPL051W, strain arl3, hits give low values 0.885 | S. cerevisiae deletion strains, locus YPR163C, strain tif3, hits give low values 0.752
inactive: S. cerevisiae deletion strains, locus YKL068W, hits give low values 0.98 | S. cerevisiae deletion strains, locus YKL085W, strain MDH1 (second series), hits give low values 0.992 | S. cerevisiae deletion strains, locus YKL085W, strain MDH1, hits give low values 0.992 | S. cerevisiae deletion strains, locus YKL160W, strain elf1, hits give low values 0.938 | S. cerevisiae deletion strains, locus YKL190W, strain CNB1, hits give low values 0.975 | S. cerevisiae deletion strains, locus YKR026C, strain gcn3, hits give low values 0.988 | S. cerevisiae deletion strains, locus YKR091W, strain srl3, hits give low values 0.988 | S. cerevisiae deletion strains, locus YLL001W, strain dnm1, hits give low values 0.944 | S. cerevisiae deletion strains, locus YLL026W, hits give low values 0.993 | S. cerevisiae deletion strains, locus YLL041C, strain sdh2, hits give low values 0.99 | S. cerevisiae deletion strains, locus YLR027C, strain aat2, hits give low values 0.997 | S. cerevisiae deletion strains, locus YLR039C, strain RIC1, hits give low values 0.686 | S. cerevisiae deletion strains, locus YLR058C, strain SHM2, hits give low values 0.946 | S. cerevisiae deletion strains, locus YLR102C, strain apc9, hits give low values 0.966 | S. cerevisiae deletion strains, locus YLR113W, strain HOG1, hits give low values 0.938 | S. cerevisiae deletion strains, locus YLR221C, strain rsa3, hits give low values 0.955 | S. cerevisiae deletion strains, locus YLR258W, strain gsy2, hits give low values 0.984 | S. cerevisiae deletion strains, locus YLR262C, strain YPT6, hits give low values 0.669 | S. cerevisiae deletion strains, locus YLR268W, strain sec22, hits give low values 0.931 | S. cerevisiae deletion strains, locus YLR320W, strain mms22, hits give low values 0.895 | S. cerevisiae deletion strains, locus YLR330W, strain CHS5, hits give low values 0.923 | S. cerevisiae deletion strains, locus YLR342W, strain FKS1 (second series), hits give low values 0.864 | S. cerevisiae deletion strains, locus YLR342W, strain FKS1, hits give low values 0.972 | S. cerevisiae deletion strains, locus YLR357W, strain rsc2, hits give low values 1.01 | S. cerevisiae deletion strains, locus YLR370C, strain arc18, hits give low values 0.978 | S. cerevisiae deletion strains, locus YLR384C, strain iki3, hits give low values 0.999 | S. cerevisiae deletion strains, locus YML016C, strain PPZ1, hits give low values 0.976 | S. cerevisiae deletion strains, locus YML032C, strain rad52, hits give low values 0.938 | S. cerevisiae deletion strains, locus YML120C, strain ndi1, hits give low values 0.988 | S. cerevisiae deletion strains, locus YML124C, strain tub3, hits give low values 0.981 | S. cerevisiae deletion strains, locus YMR058W, strain fet3, hits give low values 0.969 | S. cerevisiae deletion strains, locus YMR078C, strain ctf18, hits give low values 0.956 | S. cerevisiae deletion strains, locus YMR125W, strain sto1, hits give low values 0.997 | S. cerevisiae deletion strains, locus YMR129W, hits give low values 0.993 | S. cerevisiae deletion strains, locus YMR205C, strain PFK2, hits give low values 0.92 | S. cerevisiae deletion strains, locus YMR223W, strain ubp8, hits give low values 0.952 | S. cerevisiae deletion strains, locus YMR231W, strain pep5, hits give low values 0.968 | S. cerevisiae deletion strains, locus YMR307W, strain GAS1, hits give low values 0.688 | S. cerevisiae deletion strains, locus YNL067W, strain RPL9B, hits give low values 0.945 | S. cerevisiae deletion strains, locus YNL128W, strain TEP1, hits give low values 0.98 | S. cerevisiae deletion strains, locus YNL153C, strain GIM3, hits give low values 0.978 | S. cerevisiae deletion strains, locus YNL183C, strain NPR1, hits give low values 0.91 | S. cerevisiae deletion strains, locus YNL209W, strain ssb2, hits give low values 0.998 | S. cerevisiae deletion strains, locus YNL233W, strain BNI4, hits give low values 0.935 | S. cerevisiae deletion strains, locus YNL248C, strain rpa49, hits give low values 0.987 | S. cerevisiae deletion strains, locus YNL250W, strain rad50, hits give low values 1.02 | S. cerevisiae deletion strains, locus YNL271C, strain bni1, hits give low values 0.964 | S. cerevisiae deletion strains, locus YNL298W, strain CLA4, hits give low values 0.949 | S. cerevisiae deletion strains, locus YNL322C, strain KRE1 (second series), hits give low values 0.971 | S. cerevisiae deletion strains, locus YNL322C, strain KRE1, hits give low values 0.952 | S. cerevisiae deletion strains, locus YNR049C, strain mso1, hits give low values 0.986 | S. cerevisiae deletion strains, locus YNR052C, strain pop2, hits give low values 0.973 | S. cerevisiae deletion strains, locus YOL012C, strain htz1 1.38 | S. cerevisiae deletion strains, locus YOR001W, strain rrp6, hits give low values 0.998 | S. cerevisiae deletion strains, locus YOR061W, strain CKA2, hits give low values 0.983 | S. cerevisiae deletion strains, locus YOR069W, strain VPS5, hits give low values 0.965 | S. cerevisiae deletion strains, locus YOR070C, strain gyp1, hits give low values 0.962 | S. cerevisiae deletion strains, locus YOR080W, strain dia2, hits give low values 0.999 | S. cerevisiae deletion strains, locus YOR083W, strain WHI5, hits give low values 0.946 | S. cerevisiae deletion strains, locus YOR106W, strain vam3, hits give low values 0.952 | S. cerevisiae deletion strains, locus YOR136W, strain idh2, hits give low values 0.972 | S. cerevisiae deletion strains, locus YOR144C, strain elg1, hits give low values 0.966 | S. cerevisiae deletion strains, locus YOR231W, strain MKK1, hits give low values 0.953 | S. cerevisiae deletion strains, locus YOR265W, strain rbl2, hits give low values 0.974 | S. cerevisiae deletion strains, locus YOR270C, strain vph1, hits give low values 0.84 | S. cerevisiae deletion strains, locus YOR290C, strain snf2, hits give low values 0.929 | S. cerevisiae deletion strains, locus YOR316C, strain cot1, hits give low values 0.966 | S. cerevisiae deletion strains, locus YPL078C, strain atp4, hits give low values 0.911 | S. cerevisiae deletion strains, locus YPL106C, strain sse1, hits give low values 1.02 | S. cerevisiae deletion strains, locus YPL240C, strain hsp82, hits give low values 0.978 | S. cerevisiae deletion strains, locus YPL256C, strain CLN2, hits give low values 0.969 | S. cerevisiae deletion strains, locus YPR119W, strain clb2, hits give low values 0.975 | S. cerevisiae deletion strains, locus YPR141C, strain kar3, hits give low values 0.983 | S. cerevisiae deletion strains, locus YPR167C, strain met16, hits give low values 0.97 | S. cerevisiae deletion strains, strain wtn01, hits give low values 0.919 | S. cerevisiae strains, strain wild type, hits give low values 0.95
